Measurements as given in PubChem BioAssay AID1159580 (chemical genetic matrix, 2015).
The whole screen tested about 5,500 compounds, of which about 2,000 (36%) were called active. Roughly 18% stayed inconclusive and do not appear here. Rule as the data show it: active = normalized growth mostly below about 0.91 (no sharp cut-off); inconclusive = no clear call, values can overlap the other calls; inactive = mostly above about 0.92. This is one part of the list.

Test: chemical genetic growth profiling, strain panel (AID 1159580);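 also: tested at 20 µM; growth read once vehicle control cultures reached saturation at 30 °C; 1 = growth at the plate median or of vehicle wells; lower values mean less growth of the strain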
Settings: S. cerevisiae deletion strains, growth OD

Measured: normalized growth

O=C(CC(=O)c1ccccc1)c1ccccc1
active: locus YAL021C, strain ccr4, hits give low values 0.0705 | locus YAL026C, strain drs2, hits give low values 0.175 | locus YAL030W, strain snc1, hits give low values 0.318 | locus YBL061C, strain skt5, hits give low values 0.12 | locus YBR009C, strain hhf1, hits give low values 0.194 | locus YBR023C, strain chs3, hits give low values 0.211 | locus YBR171W, strain sec66, hits give low values 0.735 | locus YBR231C, strain swc5, hits give low values 0.177 | locus YBR279W, strain paf1, hits give low values 0.453 | locus YCL011C, strain gbp2, hits give low values 0.3 | locus YCL016C, strain dcc1, hits give low values 0.43 | locus YCL069W, strain vba3, hits give low values 0.362 | locus YCR088W, strain abp1, hits give low values 0.462 | locus YDL005C, strain med2, hits give low values 0.596 | locus YDL040C, strain nat1, hits give low values 0.698 | locus YDR001C, strain nth1, hits give low values 0.639 | locus YDR069C, strain doa4, hits give low values 0.0695 | locus YDR137W, strain rgp1, hits give low values 0.135 | locus YDR159W, strain sac3, hits give low values 0.541 | locus YDR195W, strain ref2 0.516 | locus YDR297W, strain sur2, hits give low values 0.192 | locus YDR334W, strain swr1, hits give low values 0.152 | locus YDR335W, strain msn5, hits give low values 0.227 | locus YDR392W, strain spt3, hits give low values 0.396 | locus YEL003W, strain gim4, hits give low values 0.379 | locus YEL037C, strain rad23, hits give low values 0.342 | locus YEL061C, strain CIN8 (second series), hits give low values 0.437 | locus YER015W, strain faa2, hits give low values 0.122 | locus YER016W, strain bim1, hits give low values 0.544 | locus YER111C, strain swi4, hits give low values 0.204 | locus YER155C, strain BEM2 (second series), hits give low values 0.381 | locus YFR010W, strain ubp6, hits give low values 0.171 | locus YGL167C, strain pmr1, hits give low values 0.166 | locus YGL173C, strain kem1, hits give low values 0.119 | locus YGL227W, strain vid30, hits give low values 0.725 | locus YGL240W, strain doc1, hits give low values 0.457 | locus YGL253W, strain hxk2, hits give low values 0.147 | locus YHR013C, strain ard1, hits give low values 0.14 | locus YHR027C, strain rpn1, hits give low values 0.0797 | locus YHR030C, strain SLT2, hits give low values 0.515 | locus YHR079C, strain IRE1, hits give low values 0.468 | locus YHR142W, strain chs7, hits give low values 0.171 | locus YJL092W, strain hpr5, hits give low values 0.432 | locus YJL095W, strain BCK1 (second series), hits give low values 0.108 | locus YJL095W, strain BCK1, hits give low values 0.524 | locus YJL115W, strain asf1, hits give low values 0.546 | locus YJL129C, strain trk1, hits give low values 0.596 | locus YJL154C, strain vps35, hits give low values 0.237 | locus YJL164C, strain tpk1, hits give low values 0.154 | locus YJL166W, strain qcr8, hits give low values 0.16 | locus YJR066W, strain TOR1, hits give low values 0.565 | locus YKL160W, strain elf1, hits give low values 0.578 | locus YKR026C, strain gcn3, hits give low values 0.685 | locus YKR091W, strain srl3, hits give low values 0.527 | locus YLL001W, strain dnm1, hits give low values 0.363 | locus YLL026W, hits give low values 0.373 | locus YLL041C, strain sdh2, hits give low values 0.328 | locus YLR027C, strain aat2, hits give low values 0.261 | locus YLR113W, strain HOG1, hits give low values 0.348 | locus YLR221C, strain rsa3, hits give low values 0.284 | locus YLR258W, strain gsy2, hits give low values 0.234 | locus YLR262C, strain YPT6 (second series), hits give low values 0.101 | locus YLR320W, strain mms22, hits give low values 0.207 | locus YLR342W, strain FKS1, hits give low values 0.344 | locus YLR357W, strain rsc2, hits give low values 0.471 | locus YLR370C, strain arc18, hits give low values 0.147 | locus YLR384C, strain iki3, hits give low values 0.437 | locus YML120C, strain ndi1, hits give low values 0.498 | locus YMR058W, strain fet3, hits give low values 0.0728 | locus YMR125W, strain sto1, hits give low values 0.82 | locus YMR129W, hits give low values 0.393 | locus YMR205C, strain PFK2, hits give low values 0.242 | locus YMR231W, strain pep5, hits give low values 0.0832 | locus YNL071W, strain lat1, hits give low values 0.351 | locus YNL183C, strain NPR1, hits give low values 0.517 | locus YNL209W, strain ssb2, hits give low values 0.0845 | locus YNL248C, strain rpa49, hits give low values 0.552 | locus YNL322C, strain KRE1 (second series), hits give low values 0.619 | locus YNR049C, strain mso1, hits give low values 0.434 | locus YOR001W, strain rrp6, hits give low values 0.45 | locus YOR070C, strain gyp1, hits give low values 0.575 | locus YOR080W, strain dia2, hits give low values 0.127 | locus YOR083W, strain WHI5, hits give low values 0.186 | locus YOR106W, strain vam3, hits give low values 0.0633 | locus YOR231W, strain MKK1, hits give low values 0.497 | locus YOR265W, strain rbl2, hits give low values 0.179 | locus YOR270C, strain vph1, hits give low values 0.105 | locus YOR290C, strain snf2, hits give low values 0.391 | locus YPL051W, strain arl3, hits give low values 0.102 | locus YPL078C, strain atp4, hits give low values 0.414 | locus YPL106C, strain sse1, hits give low values 0.416 | locus YPL240C, strain hsp82, hits give low values 0.4 | locus YPL256C, strain CLN2, hits give low values 0.57
